Laboratory results reported in PubChem BioAssay AID588790 (National Center for Advancing Translational Sciences (NCATS), 2011).
Out of some 1,200 compounds screened, about 85 (7%) were called active. The call rests on the fitted dose curve. The full list was thinned out, with actives kept by preference.

These compounds were tested against Beta-2 adrenergic receptor (Homo sapiens) (UniProt P07550) (assay: qHTS assay of beta-arrestin-biased ligands of beta2-adrenergic receptor: Hit Validation with GloSensor). Settings: W9-Glo22F cells, GloSensor cAMP luminescence, beta2AR agonism; activation: at 46.1 µM (top of the series).
In short: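 Luminescence measured 10 min after GloSensor reagent addition at room temperature. Preceded by compound pinning onto W9-Glo22F cells that had been cultured overnight at 37 deg C under 5% CO2.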
Potency means the concentration at half of the fitted maximal effect.
Wherever activation is given: 0% is about no effect.

Chain of Beta-2 adrenergic receptor (Homo sapiens) (P07550 whole entry, looked up): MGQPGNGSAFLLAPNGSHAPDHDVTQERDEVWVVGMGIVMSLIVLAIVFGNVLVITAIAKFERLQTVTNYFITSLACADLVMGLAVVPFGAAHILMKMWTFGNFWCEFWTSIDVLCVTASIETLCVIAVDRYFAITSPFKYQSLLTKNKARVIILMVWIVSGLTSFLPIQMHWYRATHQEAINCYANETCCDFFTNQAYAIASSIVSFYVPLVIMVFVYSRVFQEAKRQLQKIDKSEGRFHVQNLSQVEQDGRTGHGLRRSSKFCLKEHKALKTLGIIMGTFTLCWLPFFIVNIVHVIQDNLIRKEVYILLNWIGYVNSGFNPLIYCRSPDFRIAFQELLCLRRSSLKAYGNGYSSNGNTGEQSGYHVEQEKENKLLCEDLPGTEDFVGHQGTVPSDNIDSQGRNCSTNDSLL

activation, inactive:
S=c1[nH]nc(-c2ccccc2)n1C1C=CCCC1 (centres undefined) -1.01%
S=C(Nc1ccccc1)Nc1nc2ccccc2n1CCOc1ccc(Br)cc1 -1.16%
O=C(CNC(=O)c1ccccc1F)Nc1ccc2c(c1)OCO2 -2.33%
Cc1ccc(Nc2nc(CSc3nnc(-c4ccccc4C)n3C)cs2)cc1 0.306%
COc1ccc2c(c1)c(=O)c(C(=O)c1ccccc1)cn2Cc1ccccc1 -1.16%
COc1cc(/C=C2\CC(C(C)(C)C)C/C(=C\c3cc(OC)c(OC)c(OC)c3)C2=O)cc(OC)c1OC (centres undefined) -2.33%
COc1cccc([C@@H]2Oc3ccc(Br)cc3C(=O)[C@H]2OC(=O)NC2CCCC2)c1 -1.16%
O=C(NCc1ccco1)c1cccn2c(=O)c3c4c(sc3nc12)CCCC4 4.8%
CCCCCC(=O)Nc1cccc(C2=NOC3(C2)C[C@@H](C(N)=O)N(C(=O)CC(c2ccccc2)c2ccccc2)C3)c1 (some centres undefined) 0%
O=S(=O)(N1CCOCC1)N1CCOCC1 -1.16%
CCOc1ccc(C(=O)Nc2ccccc2OC(F)F)cc1 0.153%
CCOC(=O)C1(O)CC(C)=NN1C(=O)c1cccc(Cl)c1 (centres undefined) -1.16%
COC(=O)COc1cccc2c(=O)n(CC(=O)Nc3ccc4c(c3)OCCO4)ccc12 0%
COc1cccc(NC(=S)NN=C2CCCCCC2)c1 -1.01%
CCOC(=O)c1c(NC(=O)CSc2cccc[n+]2[O-])sc(C(=O)Nc2ccccc2)c1C -1.16%
NC(=S)Nc1nc2ccccc2s1 2.48%
COc1cccc(N2CCN(C(=O)/C=C/c3ccco3)CC2)c1 0%
Clc1cccc(Cl)c1C1Nc2cccc3cccc(c23)N1 -1.01%
NC(=S)NN=C(c1ccccc1)c1ccccc1 -1.16%
CCCOc1ccc(C(=O)Nc2nc(C)c(Cc3ccc4c(c3)OCO4)s2)cc1 -1.01%
CC1CCCC/C1=N\NC(=S)NCCc1ccccc1 (centres undefined) -1.16%
Cc1cc(N2Cc3ccccc3C2)ccc1C=O 0.459%
COc1cc(CN(C2CCCCC2)S(=O)(=O)c2ccc(S(=O)(=O)N(C)C3CCCCC3)cc2)cc(OC)c1OC -1.01%
Oc1ccc(NCc2cccs2)cc1 1.16%
CC1=NN(C(N)=S)C(=O)C1N=Nc1cccc(C)c1 (centres undefined) 0.153%
CCOC(=O)c1c(C)nc2c(c1-c1ccccc1)C(=O)CC(C)(C)C2 1.16%
CCN(CC)c1cc(C(F)(F)F)nc(-c2ccccn2)n1 -1.16%
CN(C)/C=C/C(=O)c1ccc(F)cc1 0.306%
CCCNC(=O)Cn1cnc2sc(C(=O)Nc3ccc4c(c3)OCO4)c(C)c2c1=O -2.33%
Cc1ccc(CONC(=O)c2ccccc2Cl)cc1 0.306%
O=C(CS(=O)(=O)c1ccccc1)Nc1nc2ccccc2s1 -1.16%
Cc1cccc(NC(=S)NC(=O)C2CC2)c1 -1.16%
S=c1[nH]nc(-c2ccco2)n1/N=C/C(Cl)=C/c1ccccc1 2.48%
C=CCNC(=S)N/N=C(\C)c1cccnc1 -2.33%
COCC(=O)Nc1c(C(=O)Nc2ccc3c(c2)OCCO3)oc2ccccc12 -2.48%
C/C(CCC1CC(C)(C)OC1=O)=N\NC(N)=S (centres undefined) -2.48%
O=C(O)CC1S/C(=N/N=C2CCCCC2)N(c2ccccc2)C1=O (centres undefined) -1.16%
O=C(CSc1cccc2cccnc12)N1CCCC1 1.16%
COc1ccc(/C(C)=N/NC(=S)NCCc2ccccc2)c(O)c1 0%
CC1=NN(C(N)=S)C(=O)C1N=Nc1ccc(F)cc1 (centres undefined) 0.306%
Cn1c(/C=C/c2ccc([N+](=O)[O-])o2)nc2ccccc2c1=O 2.48%
Cc1ccccc1-c1nc2c3ccccc3nc(=S)n2[nH]1 8.6%
COc1ccccc1-c1cc(C(=O)N2CCN(c3ccccc3OC)CC2)no1 0.153%
O=C(CNC(=O)C(c1ccccc1)c1ccccc1)N/N=C\c1cccc(O)c1 -0.857%
CCN(CC)c1ccc(/C=N/Nc2nc(C)cc(C)n2)cc1 2.48%
CN(C)S(=O)(=O)c1cccc(NC(=S)N/N=C/c2ccco2)c1 0.306%
CC1=C(C)/C(=N\OS(=O)(=O)c2ccc(C)cc2)C=CC1=O 0%
CCCc1cc(SCC(=O)Nc2c(C)n(C)n(-c3ccccc3)c2=O)n2c(nc3ccccc32)c1C#N -2.33%
Cc1nc(SCC(=O)N2CCOCC2)c2c3c(sc2n1)CCC3 4.96%
COc1cc2c(cc1OC)C(C)N(C(=O)Cn1ncc3c1-c1cc(C)ccc1OC3)CC2 (centres undefined) 1.16%
C/C(=N/NC(=O)c1ccoc1C)c1ccc(NC(=O)C2CCCC2)cc1 -1.16%
Cc1nn2c(nc1=O)NNC2(C)C(C)(C)C (centres undefined) 0%
COc1cccc(OCC(=O)Nc2c3c(nn2-c2ccc(F)cc2)CS(=O)(=O)C3)c1 3.64%
O=c1[nH]c(CSc2cccc[n+]2[O-])nc2ccccc12 4.96%
O=C(Nc1nc(-c2ccccn2)cs1)Nc1ccc(F)cc1F 0%
S=c1ccc2ccccc2[nH]1 -1.16%
O=C(CN1C(=O)C2C3CC(C(Br)C3Br)C2C1=O)N1CCN(Cc2ccccc2)CC1 (centres undefined) 0.153%
COc1cccc(/C=N/Nc2nc(-c3cccnc3)nc3ccccc23)c1 -1.16%
CCc1cc(C(=O)N(CC(C)C)c2c(N)n(Cc3ccccc3)c(=O)[nH]c2=O)sc1C -1.01%
CCc1cc2c(=O)[nH]c(-c3ccccn3)nc2s1 0.306%
CCCC(=O)NC(=S)Nc1ccc(Cl)cn1 2.48%
O=C(CC(c1ccco1)S(=O)(=O)c1ccccc1)c1ccccc1 (centres undefined) -2.17%
Cc1ccc2nc(C)c(C(=O)N/N=C/c3cccs3)n2c1 0%
COc1ccc(/C=C/c2ccc3cccc(O)c3n2)c(OC)c1OC -1.01%
Oc1ccccc1/C=N/Nc1nc2ccccc2o1 4.96%
O=C(Cn1c(=O)c2sccc2n(Cc2cccc([N+](=O)[O-])c2)c1=O)NCCc1ccccc1 -1.16%
CN1CCN(C(=O)c2ccccc2[N+](=O)[O-])CC1 -1.16%
Cn1c(SCC(=O)N/N=C/C=C/c2ccco2)nc2ccccc21 0.153%
N#C/C(=C\c1cccc(O)c1)C(=O)Nc1ccc2c(c1)OCCO2 -1.01%
COCCCNC(=S)N/N=C/c1cccc(OC)c1O -1.16%
CCOC(=O)C1=CN(Cc2cccc(-c3cccnc3)c2)S(=O)(=O)N(CC)C1C (centres undefined) 0%
C/C(=N\NC(=S)NC(C)C)c1ccccc1 7.28%
CCOC(=O)c1ccccc1NC1c2ccccc2C(=O)N1C1CCN(C(=O)OCC)CC1 (centres undefined) -1.16%
C/C(=N\NC(=S)NC(C)C)c1ccco1 0%
N#CC1=C(N)OC2=C(CC/C2=C\c2ccccc2)C1c1ccccc1 (centres undefined) -1.16%
O=C(CSCC(=O)Nc1cccc([N+](=O)[O-])c1)Nc1ccccc1 4.96%
Cc1noc(C)c1COc1cccc(C(=O)Nc2ccccc2N2CCOCC2)c1 8.6%
CC1CN(C(=S)NC(=O)c2ccc([N+](=O)[O-])cc2)CC(C)O1 (centres undefined) 0%
Cc1nc2ccccc2c(=O)n1N 5.81%
O=C(N/N=C/c1ccccc1OC(=O)c1ccc2c(c1)OCO2)c1ccccc1 4.96%
O=C(Oc1ccc(Cl)c2cccnc12)c1ccco1 -1.16%
Cc1cc(N)n(Cc2cccs2)n1 0.306%
COc1ccc(C(=O)C2CCCN(Cc3cnc(N4CCCC4)s3)C2)cc1OC (centres undefined) -1.16%
O=C(O)/C(=C\c1ccco1)NC(=O)c1ccccc1 -1.16%
S=C(NN=C1CCN(Cc2ccccc2)CC1)NC1CCCCC1 -1.01%
COc1ccc(CNc2nc(SCC(=O)NCc3ccco3)nc3ccccc23)cc1 -1.16%
O=C(CC(=O)Nc1cccc(F)c1)Nc1cccc(F)c1 0%
CCOc1ccc(C(C)=O)cc1COC(=O)CN1C(=O)NC2(CCCC2)C1=O 5.51%
COc1ccc(C(=O)N/N=C/C(Br)=C/c2ccccc2)cc1 -1.16%
CCN(CC)C(=O)[C@H]1CC(CC(=O)NCc2ccc(OC)c(OC)c2)C(=O)N2CCc3c([nH]c4ccccc34)[C@]12C (some centres undefined) -1.16%
Cc1cccc(NC(=S)NCc2ccco2)n1 0%

Potency, active:
COc1ccc(Oc2nc(-c3ccncc3)nc3ccccc23)cc1 29.1 µM
N#C/C(=C\c1cccc(O)c1)c1nc2ccccc2o1 6.51 µM
O=[N+]([O-])c1ccc(Cl)c(C2Nc3cccc4cccc(c34)N2)c1 0.0046 µM
COc1cccc(Oc2cnc(N)nc2-c2ccc(OC)cc2O)c1 23.1 µM
CC(NCCc1ccc(O)cc1)C(O)c1ccc(O)cc1 (centres undefined) 0.0116 µM
COc1cccc(NC(=S)N/N=C2\CC(C)(C)Oc3ccc(O)cc32)c1 25.9 µM
CC1=NN(C(N)=S)C(=O)C1N=Nc1ccccc1 (centres undefined) 18.4 µM
O=C(NCCOc1cccnc1)C1CCC(=O)N(Cc2ccccc2F)C1 (centres undefined) 9.2 µM
S=c1nc(-c2ccccc2)[nH]c2ccccc12 32.6 µM
Cc1cc(-c2n[nH]c(=S)n2/N=C/C(Cl)=C/c2ccccc2)n[nH]1 36.6 µM
COc1cc(CNc2ccc(O)cc2)cc(Br)c1OCc1ccccc1 14.6 µM
CCNC(=S)N/N=C/c1cccs1 5.8 µM
NC(=S)N=Nc1c(O)n(CCCl)c2ccc(Cl)cc12 32.6 µM
COc1cnc(-c2ccccn2)nc1Oc1ccccc1 29.1 µM
CCC(C(=O)Nc1cc(C)nn1-c1nc(C)cc(C)n1)c1ccccc1 (centres undefined) 18.4 µM
COC(=O)CSc1ccc2nnc(-c3ccc(OC)c(OC)c3)n2n1 25.9 µM
NC(=S)NN=C(Cc1ccccc1)Cc1ccccc1 32.6 µM
C=CCOc1ccc2ccccc2c1CNn1c(C)n[nH]c1=S 8.2 µM
Cn1c(-c2csc(-c3ccccc3)n2)n[nH]c1=S 20.6 µM
CCCCCC1CC(/C(C)=N/NC(N)=O)OC1=O (centres undefined) 29.1 µM
C=CCNc1nc(Cl)nc(NC2CCCCC2)n1 23.1 µM
CCC(NC(C)C)C(O)c1ccc(O)c(O)c1 (centres undefined) 0.0065 µM
COc1c(-c2ccc(O)c(O)c2)oc2cc(O)cc(O)c2c1=O 20.6 µM
